Measurements published in PubChem BioAssay AID720650 (Broad Institute, 2013).
Activity calls are given as the source filed them. No rule for the calls is given here.

test: Biochemical counterscreen for C difficile toxins, absence of UDPG, inhibitor dose response (AID 720650); conditions: series mostly up to 19.5 µM; activity change, negative = inhibition: at the top concentration

Structure (SMILES) | AC50 | activity change, negative = inhibition
CNC(=O)N(O)C1N(/N=C/c2cccs2)C(=S)SC1(C)C (configuration not stated) | > 39 µM (inactive) | 
Cc1ccc(S(=O)(=O)N2CCOCC2)cc1C(=O)NCCCN1CCCC1=O |  | -7.95% (inactive)
Cc1c(CCCC(=O)O)sc(N)c1C(=O)c1cccc(C(F)(F)F)c1 |  | -5.33% (inactive)
ON=C1c2ccccc2-c2ccc(O)cc21 | 7.21 µM (active) | 
CCOC(=O)/C=c1/s/c(=C/c2ccc3cc(OC)ccc3c2)c(=O)n1CC(=O)NCC1CCCO1 (configuration not stated) |  | -9.72% (inactive)
Nc1nc(Nc2ccccc2)n[nH]1 | > 39 µM (inactive) | 
COc1nc(C)cc(C)c1S(=O)(=O)c1ccc(Cl)cc1 |  | -8.33% (inactive)
COc1ccc(C2=NS(=O)(=O)N(C)C(C(=O)NCc3ccc(F)cc3)=C2)cc1OC |  | -12.4% (inactive)
Cc1nn(C2CC(O)C(O)C(CO)O2)c(=O)[nH]c1=O (configuration not stated) |  | -11.3% (inactive)
COc1ccc(CNCCc2ccc3c(c2)OCO3)cc1Br |  | 3.39% (inactive)
CC(C)NC(=O)N1CC[C@@H]2[C@H]1c1cc(-c3ccccc3)ccc1N(C)[C@H]2CO | 5.77 µM (active) | 
COC(=O)C1=C(c2ccc(OCc3ccccc3)cc2)C[C@@H]2CC[C@H]1N2C(=O)NCCCc1ccccc1 |  | -7.81% (inactive)
Cc1ccc(C(=O)COC(=O)c2cc(=O)[nH]c3ccccc23)cc1 |  | -6.45% (inactive)
COc1ccc(C(=O)NC(CC(=O)O)c2cc([N+](=O)[O-])ccc2Cl)c(SC)c1 (configuration not stated) |  | 8.05% (inactive)
COc1ccc(C(=O)/C=C/c2ccc(O)cc2)c2c1CC(O)C(C)(C)O2 (configuration not stated) |  | -8.07% (inactive)
Cc1ccc(S(=O)(=O)N2CC(CO)=CCC2c2ccccc2)cc1 (configuration not stated) | 8.79 µM (active) | 
O=C(OCC(=O)N1CCCc2ccccc21)c1ccc(C(F)(F)F)cc1 |  | -11.2% (inactive)
